Measured values: PubChem BioAssay (NCATS)
Records with an inconclusive call do not appear. A call without a number means that no potency is given here. Calls of active or inactive are those of the source. Calls follow the shape of the dose curve; as a rule, active = well fitted inhibition curve with a large enough effect; inconclusive = small, poorly fitted or top-dose-only effect; inactive = flat fitted curve, though single readings scatter.

target: Glutathione peroxidase 1 (Homo sapiens) (UniProt P07203); experiment: Primary qHTS Assay for Inhibitors of Recombinant Selenoprotein Glutathione Peroxidase 1 (GPX1) (AID 1845191); settings: recombinant GPX1, GR-coupled NADPH fluorescence, 15 min; series mostly up to 48.8 µM; also: nearly all actives have a fitted effect of over 65% in size
Summary of the method: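 GR-coupled readout: NADPH consumption tracked by fluorescence, ex 340/em 450 nm, at t=0 and after 15 min at RT. Final mix 10 nM GPX1, 1 mM GSH, 0.5 mM CHP, 0.5 mM NADPH, 100 nM GR, 0.01% BSA, following 30 min enzyme–compound preincubation.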

Sequence of Glutathione peroxidase 1 (Homo sapiens) (P07203 whole entry, looked up): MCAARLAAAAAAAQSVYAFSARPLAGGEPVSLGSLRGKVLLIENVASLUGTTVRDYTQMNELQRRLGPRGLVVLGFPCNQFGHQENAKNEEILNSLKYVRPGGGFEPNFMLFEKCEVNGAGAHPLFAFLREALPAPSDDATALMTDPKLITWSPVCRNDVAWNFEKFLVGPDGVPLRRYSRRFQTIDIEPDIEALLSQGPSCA

SMILES | Potency
O=C(Nc1nnc(-c2ccc3c(c2)OCCO3)o1)C1CCCCC1 | inactive
CC(C)n1c(=O)c(C(=O)NC2CC3CCC(C2)N3C[C@@H](O)CN(C)S(C)(=O)=O)cc2ccccc21 (stereo partly specified) | inactive
NCC1CCN(c2nccc(-c3ccc4ccccc4c3)n2)CC1 | inactive
CCOc1ccc(-n2c(C(C)N(Cc3cccnc3)C(=O)Cc3ccc(F)c(C(F)(F)F)c3)nc3ncccc3c2=O)cc1 (stereo unspecified) | inactive
CC(C)S(=O)(=O)c1ccc2nccc(Nc3ccc4scnc4c3)c2c1 | inactive
CCC(C)CC(=O)OC1C(=O)C(CO)=CC(O)C1C(C)C (stereo unspecified) | inactive
CC(C)=CCC[C@](C)(O[C@@H]1O[C@H](CO[C@@H]2OC[C@@H](O)[C@H](O)[C@H]2O)[C@@H](O)[C@H](O)[C@H]1O)[C@H]1CC[C@]2(C)[C@@H]1[C@H](O)C[C@@H]1[C@@]3(C)CC[C@H](O[C@@H]4O[C@H](CO)[C@@H](O)[C@H](O)[C@H]4O)C(C)(C)[C@@H]3CC[C@]12C | inactive
COc1cc(-n2cnc3cc(-c4ccc(Cl)cc4)sc3c2=O)ccc1OCCN1CCCC1 | inactive
CCc1ccc(-c2nc(CSCC(=O)NCCc3ccccc3)c(C)o2)cc1 | inactive
CC(C)NC(=O)COc1cccc(-c2nc(Nc3ccc4[nH]ncc4c3)c3ccccc3n2)c1 | inactive
CC(=O)O[C@@H]1[C@@H](OC(C)=O)[C@H](C)O[C@@H](O[C@H]2[C@@H]3C=CO[C@@H](O[C@@H]4O[C@H](CO)[C@@H](O)[C@H](O)[C@H]4O)[C@@H]3[C@@]3(CO)O[C@@H]23)[C@@H]1OC(=O)/C=C/c1ccccc1 | inactive
